# Active and inactive are the calls of the source. Unless noted, no rule for the calls is given here.
# Experiments:
# [1] = test system: Wnt5a (protein binding on small-molecule microarray); assay: small molecules binding Wnt5a protein – biophysical, small-molecule microarray, 635/667 nm fluorescence, primary screen (AID 1142); conditions: 635 nm fluorescence, higher = more signal;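 also: fluorescence read at 667 nm with signal to noise per printed feature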
# [2] = ATP-based viability of Huh7 replicon cells – cell-based, CellTiter-Glo luminescence, basal, 48 h, cytotoxicity control for HCV replication inhibitor project, primary screen (AID 1143); conditions: higher = more signal, called active from +8 up or from −8 down;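 also: Huh7 hepatoma cells carrying a hepatitis C replication reporter with no stimulus; test concentration not given here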
# [3] = Pseudomonas biofilm growth suppression – PAO1 strain, BacTiter-Glo luminescence, LB-PBS, primary screen (AID 1144); conditions: P. aeruginosa PAO1 biofilm, 12 h, higher = more signal
# [4] = basal CRE-LacZ reporter activity in PC12 – cell-based, unstimulated, primary screen (AID 1145); conditions: no forskolin, luminescence, 4.5 h, higher = more signal, called active from +8 up or from −8 down
# [5] = forskolin-driven CRE-LacZ activity in PC12 – cell-based, CRE-LacZ reporter, forskolin-stimulated, primary screen (AID 1146); conditions: luminescence, 4.5 h, higher = more signal, called active from +8 up or from −8 down;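 also: PC12 cells with 6xCRE LacZ reporter stimulated by forskolin 10 µM; beta-galactosidase reporter signal reflecting CREB driven transcription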
# [6] = target: Streptavidin (Streptomyces avidinii) (UniProt P22629); assay: compounds binding control protein streptavidin – biophysical, small-molecule microarray, 635/667 nm fluorescence, artefact control for SMM compound annotation, primary screen (AID 1147); conditions: higher = more signal;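 also: signal reflects streptavidin binding to arrayed compounds as a control protein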
# Chain of Streptavidin (Streptomyces avidinii) (P22629 whole entry, looked up): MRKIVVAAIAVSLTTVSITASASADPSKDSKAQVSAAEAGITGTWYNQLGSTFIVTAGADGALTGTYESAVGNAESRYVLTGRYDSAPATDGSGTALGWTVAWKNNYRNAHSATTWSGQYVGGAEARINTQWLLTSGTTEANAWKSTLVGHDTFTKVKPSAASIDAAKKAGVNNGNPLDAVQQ
# [7] = probe aInhba binding on compound microarray – biochemical, small-molecule microarray, 635/667 nm fluorescence, primary screen (AID 1148); conditions: higher = more signal;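 also: score merges 667nm spot fluorescence with signal-to-noise for antibody binding to printed compounds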
# Torsin-1A (Homo sapiens) [8] = target: Torsin-1A (Homo sapiens) (UniProt O14656); assay: TOR1A wild-type binding on microarray – cell lysate, small-molecule microarray, lysate, 635/667 nm, primary screen (AID 1149); conditions: COS7 hTOR1A-WT lysate, 635 nm fluorescence, higher = more signal
# Chain of Torsin-1A (Homo sapiens) (O14656 whole entry, looked up): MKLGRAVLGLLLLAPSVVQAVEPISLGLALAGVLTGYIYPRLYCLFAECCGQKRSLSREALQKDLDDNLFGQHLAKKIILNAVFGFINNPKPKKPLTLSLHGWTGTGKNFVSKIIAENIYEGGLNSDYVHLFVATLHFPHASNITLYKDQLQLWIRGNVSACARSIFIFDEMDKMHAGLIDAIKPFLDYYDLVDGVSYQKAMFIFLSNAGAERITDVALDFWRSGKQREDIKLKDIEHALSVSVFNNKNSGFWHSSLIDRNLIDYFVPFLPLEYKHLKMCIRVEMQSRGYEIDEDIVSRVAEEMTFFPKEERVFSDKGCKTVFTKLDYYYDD
# Torsin-1A (Homo sapiens) [9] = target: Torsin-1A (Homo sapiens) (UniProt O14656); assay: torsin A mutant lysate binding on microarrays – cell lysate, small-molecule microarray, COS7 lysate, 635/667 nm fluorescence, primary screen (AID 1150); conditions: COS7 hTOR1A mutant lysate, 635 nm fluorescence, higher = more signal;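 also: score pools 667 nm emission and signal to noise measuring lysate protein binding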
# [10] = test system: Sonic hedgehog protein (Shh); assay: Sonic hedgehog microarray binding compounds – biochemical, small-molecule microarray, 635/667 nm fluorescence, primary screen (AID 1151); conditions: 635 nm fluorescence, higher = more signal;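 also: Shh protein binding to compounds spotted on small-molecule microarray slides; score combines spot fluorescence intensity with signal-to-noise across triplicate slides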
# [11] = optical density shifts of acrAB sulA E. coli – strain DRC41, OD650, 48 h, E. coli filamentation inducer project, primary screen (AID 1152); conditions: higher = more signal, called active from +8 up or from −8 down;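 also: E. coli MC1000 strain DRC41 lacking acrAB efflux pump and sulA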
# [12] = probe aLefty1 binding on compound microarray – biochemical, small-molecule microarray, 635/667 nm fluorescence, primary screen (AID 1153); conditions: higher = more signal;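 also: score merges spot fluorescence with signal-to-noise ratio from the scanned slide images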
# [13] = plasmodial surface anion channel blockers, osmotic lysis – cell-based, P. falciparum Indochina, OD700, 1 h, primary screen (AID 1154); conditions: P. falciparum Indochina infected RBC osmotic lysis, higher = more signal, called active from +8 up or from −8 down
# [14] = plasmodial surface anion channel blockers, osmotic lysis – cell-based, P. falciparum Indochina, OD700, 2 h, primary screen (AID 1155);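 also: lysis reports solute entry through the parasite surface anion channel PSAC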; conditions: P. falciparum Indochina infected erythrocytes, higher = more signal, called active from +8 up or from −8 down
# [15] = changes in parasitized red cell lysis, either direction – P. falciparum Indochina, OD700, 3 h, PSAC antagonist project, primary screen (AID 1156); conditions: P. falciparum-infected erythrocytes, osmotic lysis, higher = more signal, called active from +8 up or from −8 down
# [16] = plasmodial surface anion channel blockers, osmotic lysis – cell-based, P. falciparum Indochina, OD700, 18 h, primary screen (AID 1157); conditions: P. falciparum Indochina infected erythrocytes, osmotic lysis OD700, 18 h; higher = more signal, called active from +8 up or from −8 down
# [17] = S6 kinase pathway phospho-S6 level changes – cell-based, A549, cytoblot, luminescence, serum-stimulated, primary screen (AID 1158); conditions: 5 h, higher = more signal;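 also: serum-stimulated A549 lung adenocarcinoma cells; signal is phosphorylated S6 detected by cytoblot immunostaining with HRP secondary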
# [18] = target: NADPH oxidase 2 (Homo sapiens) (UniProt P04839); assay: compounds shifting NOX2 Amplex Red fluorescence – cell-based, HEK293-NOX2, PMA-stimulated, NOX inhibitor project, primary screen (AID 1159); conditions: 45 min, higher = more signal, called active from +8 up or from −8 down; also: test concentration not given here
# Chain of NADPH oxidase 2 (Homo sapiens) (P04839 whole entry, looked up): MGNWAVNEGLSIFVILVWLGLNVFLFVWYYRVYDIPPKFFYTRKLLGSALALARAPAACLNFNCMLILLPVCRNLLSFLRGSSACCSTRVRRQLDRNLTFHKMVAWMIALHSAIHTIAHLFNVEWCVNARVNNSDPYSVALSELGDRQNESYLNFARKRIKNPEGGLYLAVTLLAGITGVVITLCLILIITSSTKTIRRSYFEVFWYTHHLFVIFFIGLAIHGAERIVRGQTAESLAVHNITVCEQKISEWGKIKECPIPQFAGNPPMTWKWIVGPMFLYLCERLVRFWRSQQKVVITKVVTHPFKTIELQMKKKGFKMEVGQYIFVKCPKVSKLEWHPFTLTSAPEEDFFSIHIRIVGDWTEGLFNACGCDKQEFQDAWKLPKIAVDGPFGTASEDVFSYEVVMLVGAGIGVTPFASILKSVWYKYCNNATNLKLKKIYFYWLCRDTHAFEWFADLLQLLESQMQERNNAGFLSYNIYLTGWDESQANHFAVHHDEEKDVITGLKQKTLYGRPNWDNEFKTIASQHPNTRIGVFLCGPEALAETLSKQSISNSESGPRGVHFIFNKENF
# [19] = target: NADPH oxidase 4 (Homo sapiens) (UniProt Q9NPH5); assay: compounds shifting NOX4 Amplex Red fluorescence – cell-based, HEK293-NOX4, tetracycline-induced, NOX inhibitor project, primary screen (AID 1160); conditions: HEK293-NOX4, Amplex Red H2O2 fluorescence, 45 min; higher = more signal, called active from +8 up or from −8 down
# Chain of NADPH oxidase 4 (Homo sapiens) (Q9NPH5 whole entry, looked up): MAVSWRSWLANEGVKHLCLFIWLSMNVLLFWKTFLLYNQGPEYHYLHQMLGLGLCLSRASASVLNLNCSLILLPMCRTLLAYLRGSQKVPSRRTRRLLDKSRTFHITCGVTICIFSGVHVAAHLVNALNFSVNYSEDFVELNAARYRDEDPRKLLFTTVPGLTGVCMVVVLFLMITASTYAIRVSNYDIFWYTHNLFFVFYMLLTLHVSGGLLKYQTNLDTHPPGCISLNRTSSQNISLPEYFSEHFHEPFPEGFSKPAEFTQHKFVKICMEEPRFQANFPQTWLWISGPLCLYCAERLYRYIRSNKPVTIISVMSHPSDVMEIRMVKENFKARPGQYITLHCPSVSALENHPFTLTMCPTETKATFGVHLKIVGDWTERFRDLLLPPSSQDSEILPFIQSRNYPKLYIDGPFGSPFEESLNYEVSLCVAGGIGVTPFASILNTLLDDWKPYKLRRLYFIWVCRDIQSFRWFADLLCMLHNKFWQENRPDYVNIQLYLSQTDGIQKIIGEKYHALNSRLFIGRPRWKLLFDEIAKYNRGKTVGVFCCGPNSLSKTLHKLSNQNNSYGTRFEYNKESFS
# [20] = target: NADPH oxidase 5 (Homo sapiens) (UniProt Q96PH1); assay: compounds shifting NOX5 Amplex Red fluorescence – cell-based, HEK293-NOX5, NOX inhibitor project, primary screen (AID 1161); conditions: HEK293-NOX5, ionomycin, 45 min, higher = more signal
# Chain of NADPH oxidase 5 (Homo sapiens) (Q96PH1 whole entry, looked up): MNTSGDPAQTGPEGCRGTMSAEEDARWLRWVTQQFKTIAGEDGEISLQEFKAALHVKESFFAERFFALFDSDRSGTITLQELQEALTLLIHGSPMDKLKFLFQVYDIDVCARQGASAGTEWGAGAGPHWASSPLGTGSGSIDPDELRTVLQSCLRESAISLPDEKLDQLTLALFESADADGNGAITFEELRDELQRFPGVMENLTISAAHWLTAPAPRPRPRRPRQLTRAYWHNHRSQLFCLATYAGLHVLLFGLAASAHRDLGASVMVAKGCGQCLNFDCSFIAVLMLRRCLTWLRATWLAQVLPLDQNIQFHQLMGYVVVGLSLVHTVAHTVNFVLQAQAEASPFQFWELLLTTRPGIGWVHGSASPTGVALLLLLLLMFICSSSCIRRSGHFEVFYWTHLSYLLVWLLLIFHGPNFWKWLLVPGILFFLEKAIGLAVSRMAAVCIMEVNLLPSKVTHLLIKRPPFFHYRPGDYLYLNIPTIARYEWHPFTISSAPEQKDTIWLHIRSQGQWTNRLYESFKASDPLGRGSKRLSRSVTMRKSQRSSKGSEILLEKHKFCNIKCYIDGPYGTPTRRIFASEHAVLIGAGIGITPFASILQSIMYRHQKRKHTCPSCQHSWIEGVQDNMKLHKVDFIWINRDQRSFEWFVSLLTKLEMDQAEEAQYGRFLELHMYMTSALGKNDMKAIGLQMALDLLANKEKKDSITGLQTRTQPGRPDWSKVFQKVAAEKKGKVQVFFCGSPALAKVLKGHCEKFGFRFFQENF
SMILES,composite z-score [1],z-score [2],z-score [3],z-score [4],z-score [5],composite z-score [6],composite z-score [7],composite z-score (Torsin-1A (Homo sapiens) [8]),composite z-score (Torsin-1A (Homo sapiens) [9]),composite z-score [10],z-score [11],composite z-score [12],z-score [13],z-score [14],z-score [15],z-score [16],z-score [17],z-score [18],z-score [19],z-score [20]
CON(C)C(=O)c1nnc2c(n1)[nH]c1ccccc12,0.0269,0.569 (inactive),0.555 (inactive),0.198 (inactive),0.275 (inactive),0.153,-0.101,0.275,0.333,0.928,-0.398 (inactive),-0.161,1.61 (inactive),0.235 (inactive),-0.322 (inactive),0.0008 (inactive),-0.133,1.04 (inactive),0.103 (inactive),0.836
OC[C@H]1O[C@H](C#Cc2ccccc2)C=C[C@@H]1O,0.0146,-0.574 (inactive),-0.385 (inactive),-1.07 (inactive),0.186 (inactive),0.431,0.0227,-0.339,0.141,0.363,0.402 (inactive),-0.425,1.74 (inactive),0.803 (inactive),0.802 (inactive),0.784 (inactive),-0.0359,-0.178 (inactive),0.662 (inactive),1.33
CCOC(=O)[C@H](CC(C)C)NC(=O)CCC1CC(OC(=O)NCCc2ccc(F)cc2)CC2(CCCC(COC(=O)NCCOC)O2)O1 (stereo not given in full),0.441,-0.127 (inactive),0.045 (inactive),0.198 (inactive),0.0489 (inactive),0.581,-0.215,0.441,0.259,1.53,-1.39 (inactive),-0.198,3.18 (inactive),0.621 (inactive),0.0768 (inactive),-0.0213 (inactive),-0.474,-0.25 (inactive),0.998 (inactive),1.19
CC(=O)OC[C@H]1O[C@H](CC=NOC(C)CN2CCCCc3nc(C)c(C)cc32)C=C[C@@H]1OC(C)=O (stereo not given in full),0.696,-0.402 (inactive),0.725 (inactive),-0.157 (inactive),0.278 (inactive),1.87,-0.137,3.43,2.9,1.48,0.0072 (inactive),0.589,0.595 (inactive),0.324 (inactive),0.417 (inactive),0.246 (inactive),-0.626,-1.69 (inactive),-0.695 (inactive),-1.24
O=C1C[C@@H](O)[C@@H](O)[C@@H]2[C@@H]3C(=O)N(c4ccc(F)cc4F)C(=O)[C@@H]3CC[C@H]12,0.0583,-1.24 (inactive),0.0279 (inactive),0.064 (inactive),-0.13 (inactive),0.234,-0.101,0.403,0.302,1.09,-0.706 (inactive),-0.147,-0.0503 (inactive),0.0554 (inactive),-0.737 (inactive),0.06 (inactive),0.0123,1.09 (inactive),0.366 (inactive),-0.158
CC(C)=CCCC(C)=CCON=C1C[C@@H](O)[C@@H](O)[C@@H]2[C@@H]3C(=O)N(Cc4ccc5c(c4)OCO5)C(=O)[C@@H]3CC[C@H]12,0.352,-1.61 (inactive),0.802 (inactive),-0.295 (inactive),0.489 (inactive),0.133,-0.0332,0.46,0.724,0.728,-0.171 (inactive),-0.202,11.1 (active),1.73 (inactive),1.64 (inactive),0.844 (inactive),-0.429,-0.344 (inactive),-2.35 (inactive),-4.13
COC(=O)CC=C[C@@H](C)[C@@H](C=NOC[C@@H](O)[C@H]1O[C@@H]2OC(C)(C)O[C@@H]2[C@H]1O)OC,0.183,0.559 (inactive),0.601 (inactive),-0.0545 (inactive),0.0127 (inactive),0.271,-0.149,-0.104,0.162,0.867,0.29 (inactive),-0.0603,0.332 (inactive),0.453 (inactive),0.141 (inactive),0.443 (inactive),-0.332,0.144 (inactive),-0.51 (inactive),0.15
CC(C)=CCCC(C)=CCON=C1C[C@@H](O)[C@@H](O)[C@@H]2[C@@H]3C(=O)N(C4CCCCC4)C(=O)[C@@H]3CC[C@H]12,0.342,-2.76 (inactive),0.419 (inactive),-0.38 (inactive),-0.306 (inactive),0.12,-0.15,0.46,0.159,1.01,0.693 (inactive),-0.132,7.24 (inactive),0.991 (inactive),1.11 (inactive),0.645 (inactive),-0.319,-0.693 (inactive),-1.02 (inactive),-4.91

# From PubChem BioAssay
